Target: NF-kB p50 homodimer (Homo sapiens, UniProt P19838 1-433)
Assay: bimolecular dsDNA microarray; Bimolecular dsDNA microarray on aldehyde glass; probes annealed in 10 mM Tris-HCl pH 8.0, 100 mM NaCl, 1 mM EDTA; binding buffer and temperature as in ref 16, not stated; high values mean tight binding
Details: protein: commercial; tags: Cy3-labeled for microarray; chain copies: 2; label: 5' amino linker to the slide; dsDNA, one strand shown

NF-kB p50 homodimer, sequence (P19838 1-433): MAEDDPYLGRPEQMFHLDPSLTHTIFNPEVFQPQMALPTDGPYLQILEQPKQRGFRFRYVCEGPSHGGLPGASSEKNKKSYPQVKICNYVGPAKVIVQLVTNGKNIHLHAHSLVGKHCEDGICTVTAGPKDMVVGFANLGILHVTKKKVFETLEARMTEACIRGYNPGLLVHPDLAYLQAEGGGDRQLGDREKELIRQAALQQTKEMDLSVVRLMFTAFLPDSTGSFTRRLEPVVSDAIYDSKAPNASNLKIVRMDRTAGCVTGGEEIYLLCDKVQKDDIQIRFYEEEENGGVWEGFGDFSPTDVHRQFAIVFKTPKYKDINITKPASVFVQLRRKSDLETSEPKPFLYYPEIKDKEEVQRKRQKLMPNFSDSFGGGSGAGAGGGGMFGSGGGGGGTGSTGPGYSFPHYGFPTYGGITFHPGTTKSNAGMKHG

Row | Sequence | binding signal [a.u.]
1 | GGGAGTTTCC | 55.8
2 | GGTACTTTCC | 46.1
3 | GAGACTTTCC | 16.7
4 | GGGCCTTTCC | 20.5
5 | GGGACTTTTC | 29.6
6 | GGGACTTTCG | 24.6
7 | GGGATTTTCC | 58.5
8 | GGGACTTCCC | 60.9
9 | GGGACTTTCC | 52.8
10 | GGGACTATCC | 20
11 | GTGACTTTCC | 20.4
12 | GGGACTTTCA | 24.7
13 | GGAACTTTCC | 31.4
14 | GGGACTCTCC | 24.8
15 | GGCACTTTCC | 19.2
16 | GGGACTTTCT | 20.2

Row | Sequence | binding signal [a.u.]
17 | GGGACTTTAC | 38.1
18 | GGGACTTTGC | 22.9
19 | GGGACTTGCC | 18.8
20 | GGGGCTTTCC | 49.7
21 | GGGACTTACC | 25.4
22 | TGGACTTTCC | 22.8
23 | GGGTCTTTCC | 28.6
24 | GGGACATTCC | 26.5
25 | GGGACCTTCC | 19.8
26 | AGGACTTTCC | 21.1
27 | GGGACGTTCC | 25
28 | GGGACTGTCC | 32.4
29 | GCGACTTTCC | 12.5
30 | CGGACTTTCC | 19.8
31 | GGGAATTTCC | 57.5
